High-throughput results (PubChem BioAssay)
In the library only some 3.6% were active in any assay of this set; here they are far more common.
TGFb SMAD3 inh: inhibitors of TGF-b signaling; 410,000 compounds, 1.2% hits; HepG2 CAGA-GFP TGF-b/SMAD3 reporter, GFP fluorescence, 18 h; TGF-beta stimulated, 500 pg/mL final; Potency, µM (doses to about 46.1 µM), for inactives: at the top dose activity, negative = inhibition, actives largely listed as inhibitors; AID 588855; note: % is set by controls: 0 for no effect and ±100 for the full control effect; nearly all actives have a fitted effect of over 65% in size
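Inhibition of TGF-beta-driven CAGA-GFP reporter expression in HEPG2 cells is measured by cellular GFP fluorescence after 18 h stimulation with 500 pg/mL recombinant TGF-beta in 1% FBS medium at 37 degrees C.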
Nrf2 inh: blocks Nrf2 signaling; A549 ARE-Fluc reporter, luciferase luminescence, 18-24 h; Potency, µM (series often up to 46 µM), for inactives: top-dose activity change, negative = inhibition, most hits filed as inhibitors; 360,000 compounds, 2.1% hits; AID 504444; note: % is set by controls: 0 for no effect and ±100 for the full control effect; nearly all actives have a fitted effect of over 60% in size
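A549 ARE_Fluc cells (5000/well, 5% FBS OPTI-MEM) pre-incubated 2 h, then treated with compounds 18-24 h at 37C/5% CO2 in concentration-response. CellTiter-Fluor viability read first; BugLite luciferase luminescence after 15 min at room temperature gives Nrf2 activity.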
Nrf2 ARE act: activators of Nrf2 (ARE) signaling | 410,000 compounds, 0.31% hits | AID 624171 | Potency, µM (titrated, usually from 46.1 µM), without a hit: top-dose activation, actives largely listed as activators | AREc32 ARE-luciferase reporter (MCF7-derived line), luminescence, 24 h; note: % of control where 0% means no effect; nearly all actives have a fitted effect of over 65% in size
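Luminescent ARE reporter assay in AREc32_Fluc cells: overnight plating at 37 deg C, 24 hr compound incubation, Steady-Glo added, 30 min RT before reading.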
HepG2 tox: HepG2 cytotoxicity, counter-screen for TGF-b inhibitors. HepG2 CAGA-GFP viability, ATP luminescence, 18 h. Potency, µM (series often up to 46.1 µM), for the others: at the top dose activity change, negative = cytotoxicity, most hits filed as cytotoxic. 410,000 compounds, 0.76% hits
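HepG2 CAGA-GFP cells (1000/well, DMEM with 1% FBS) received compound, then TGF-beta at 500 pg/mL final, and were incubated 18 hours at 37 degrees C. Viability was read by CellTiter-Glo luminescence. Media-only wells were set as complete cell-killing and DMSO as no toxicity.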
A549 tox: counter-screen for Nrf2 inhibitors: cytotoxicity in A549 cells; A549 ARE-Fluc cells, CellTiter-Fluor viability, 18-24 h; Potency, µM (highest dose often 46 µM), for inactives: top-dose activity change, negative = cytotoxicity, actives largely listed as inhibitors; 390,000 compounds, 0.16% hits; AID 504648; note: % is set by controls: 0 for no effect and ±100 for the full control effect
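Cytotoxicity counterscreen: CellTiter-Fluor fluorescence was measured in A549 ARE_Fluc cells after 18-24 h of compound exposure in a concentration series. The subsequent BugLite luminescent read reports ARE-luciferase activity.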
* = called active by the depositor; [ ] = remark or other dose. Calls come from the whole dose curve; as a rule, active = well fitted curve in the direction sought with a large enough effect; inconclusive = small, poorly fitted or top-dose-only effect, or another doubt; inactive = no such curve, though single readings can be large; an effect the other way counts as inactive or inconclusive. Potency is the fitted concentration of half-maximal effect.

For COc1ccc(C(O)(C2CCCCC2)C(CN2CCOCC2)c2ccccc2)cc1 (stereo unspecified) the results were TGFb SMAD3 inh inconclusive, Nrf2 inh 20.6µM*, Nrf2 ARE act 0.2%, HepG2 tox -21.7% and A549 tox -16.2%.
For CCCC(=O)OCCNc1cc(Sc2nc3ccccc3[nH]2)c2nonc2c1[N+](=O)[O-] the results were TGFb SMAD3 inh inconclusive, Nrf2 inh -12.5%, Nrf2 ARE act -3.1%, HepG2 tox 6.31µM* and A549 tox inconclusive.
Screening COc1ccc(NC(=O)CSc2nc(-c3cccs3)cc(C(F)(F)F)n2)c(OC)c1 returned TGFb SMAD3 inh 4.4%, Nrf2 inh inconclusive, Nrf2 ARE act 0.6%, HepG2 tox 2.2% and A549 tox -18.3%.
Screening Cc1nn(C)cc1C(C)NC(=O)c1cc(COc2c(F)cccc2F)on1 (stereo unspecified) returned TGFb SMAD3 inh 3.6%, Nrf2 inh -15.5%, Nrf2 ARE act -0.2%, HepG2 tox 0.5% and A549 tox 3.3%.
For CC(=O)Nc1ccc2cc3ccc(NC(C)=O)cc3nc2c1 the results were TGFb SMAD3 inh 57.0%, Nrf2 inh -8.4%, Nrf2 ARE act 8.3%, HepG2 tox 12.6µM* and A549 tox 0.9%.
`CCCc1nc(SCC(=O)N2CCc3ccccc3C2)c2ccccc2n1` gave TGFb SMAD3 inh 1.4%, Nrf2 inh 23.1µM*, Nrf2 ARE act 6.4%, HepG2 tox -5.7% and A549 tox inconclusive.
O=C(CNC(=O)c1ccccc1Cl)N/N=C/c1ccc([N+](=O)[O-])s1 was read as TGFb SMAD3 inh 12.6µM*, Nrf2 inh inconclusive, Nrf2 ARE act 3.1%, HepG2 tox 10µM* and A549 tox inconclusive.
`O=C(COc1ccc(C(=O)O)cc1)Nc1cccc(C(F)(F)F)c1` gave TGFb SMAD3 inh 4.4%, Nrf2 inh -11.5%, Nrf2 ARE act -1.0%, HepG2 tox -6.0% and A549 tox 5.5%.
For COc1ccc(S(=O)(=O)N(CCc2ccccc2)CC(=O)N/N=C/c2ccc3c(c2)OCO3)cc1 the results were TGFb SMAD3 inh -12.4%, Nrf2 inh -5.7%, Nrf2 ARE act 0.1%, HepG2 tox 23.9% and A549 tox -4.2%.
Screening COc1ccc(-c2nc(-n3c(C)c(C(C)=O)c(C(C)=O)c3C)sc2C)cc1OC returned TGFb SMAD3 inh 22.4%, Nrf2 inh -23.8%, Nrf2 ARE act 0.6%, HepG2 tox -18.0% and A549 tox -21.5%.
For O=C(O)CSCC(=O)Nc1ccc(C2CCCCC2)cc1 the results were TGFb SMAD3 inh -4.1%, Nrf2 inh 5.17µM*, Nrf2 ARE act -2.6%, HepG2 tox -83.9% and A549 tox -2.5%.
`CC(C)S(=O)(=O)c1csc(NC(=O)Nc2cc(Cl)ccc2Cl)c1Cl` gave TGFb SMAD3 inh -1.3%, Nrf2 inh 18.4µM*, Nrf2 ARE act -1.0%, HepG2 tox -2.9% and A549 tox -18.8%.
Screening O=C(O)C(Cc1cc(Cl)ccc1Cl)Sc1nc2ccccc2[nH]1 (stereo unspecified) returned TGFb SMAD3 inh -0.3%, Nrf2 inh -0.5%, Nrf2 ARE act -0.7%, HepG2 tox 7.6% and A549 tox 2.3%.
For O=C(Nc1ccccc1N1CCCC1)c1cccnc1 the results were TGFb SMAD3 inh 10.0%, Nrf2 inh 10.0%, Nrf2 ARE act 0.0% and HepG2 tox -3.4%.
`CCCCCCCCCC[n+]1cccc2c3ccccc3ccc21` gave TGFb SMAD3 inh 12.6µM*, Nrf2 inh -11.8%, Nrf2 ARE act -2.5%, HepG2 tox 11.2µM* and A549 tox 2.1%.
COc1ncccc1-c1cc2nc(NCCNC(C)=O)n(C)c(=O)c2s1 was read as TGFb SMAD3 inh 3.6%, Nrf2 ARE act 3.55µM* and HepG2 tox -38.8%.
CC(C)(C)OC(=O)N[C@@H](Cc1ccccc1)c1nnc(SCC(=O)c2ccc(Cl)cc2)o1 was read as TGFb SMAD3 inh inconclusive, Nrf2 inh 25.9µM*, Nrf2 ARE act 0.1%, HepG2 tox 7.0% and A549 tox -18.4%.
For CCc1ccccc1NC(=O)c1ccc(OCc2c(C)noc2C)cc1 the results were TGFb SMAD3 inh 18.1%, Nrf2 inh -21.7%, Nrf2 ARE act 0.4%, HepG2 tox 2.1% and A549 tox -8.4%.
Cn1cnc2c(SCc3ccccc3)ncnc21 was read as TGFb SMAD3 inh 19.2%, Nrf2 inh inconclusive, Nrf2 ARE act 1.7%, HepG2 tox 11.8% and A549 tox -3.8%.
Screening CNc1ccc(OC)cc1-n1cnc(-c2ccc([N+](=O)[O-])cc2)c1 returned TGFb SMAD3 inh 4.1%, Nrf2 inh -12.0%, Nrf2 ARE act 0.6%[9.22 µM], HepG2 tox -14.6% and A549 tox 2.0%.
O=C(COc1ccc(/C=N/NC(=O)c2cc3ccccc3o2)cc1Br)Nc1ccccc1 was read as TGFb SMAD3 inh 3.55µM*, Nrf2 inh inconclusive, Nrf2 ARE act 3.9%, HepG2 tox -63.4% and A549 tox inconclusive.
Screening COc1ccccc1Cn1c(CNS(=O)(=O)c2ccc(CC(C)C)cc2)nc2cccnc21 returned TGFb SMAD3 inh 12.6µM*, Nrf2 ARE act 0.9%, HepG2 tox -24.6% and A549 tox -6.7%.
For O=C(Nc1cccnc1)c1ccc(CN2CCc3ccccc3C2)cc1 the results were TGFb SMAD3 inh -19.7%, Nrf2 inh 13µM*, Nrf2 ARE act 1.6%, HepG2 tox -23.1% and A549 tox 5.3%.
For CCOc1ccc(C(=O)c2cn(Cc3ccc(Cl)cc3)c3cc(OC)c(OC)cc3c2=O)cc1 the results were TGFb SMAD3 inh inconclusive, Nrf2 inh inconclusive, Nrf2 ARE act 0.4%, HepG2 tox -27.5% and A549 tox 14.6µM*.
Screening CCN1CCN(C(=O)c2cc(COc3ccc4ncccc4c3)on2)CC1 returned TGFb SMAD3 inh 9.0%, Nrf2 inh 20.6µM*, Nrf2 ARE act 0.1%, HepG2 tox 12.6% and A549 tox -11.9%.
`CN(Cc1ccccc1)C(=O)COc1ccc(N(C)S(=O)(=O)c2ccc(F)cc2)cc1` gave TGFb SMAD3 inh -10.0%, Nrf2 inh inconclusive, Nrf2 ARE act 3.1%, HepG2 tox 6.3% and A549 tox -5.8%.
CSc1ccc(CN2CCN(CCC(C)C)C(CCO)C2)cc1 (stereo unspecified) was read as TGFb SMAD3 inh 3.3%, Nrf2 inh -9.5%, Nrf2 ARE act 0.0%, HepG2 tox 0.2% and A549 tox -10.0%.
For N#C/C(=C\c1cn(-c2ccccc2)nc1-c1cccnc1)c1nnc2n1CCCCC2 the results were TGFb SMAD3 inh 1.1%, Nrf2 inh 20.6µM*, Nrf2 ARE act 0.0%, HepG2 tox -12.4% and A549 tox inconclusive.
N#CC1CC(c2ccc([N+](=O)[O-])cc2)=NN1c1ccc([N+](=O)[O-])cc1 (stereo unspecified) was read as TGFb SMAD3 inh 15.5%, Nrf2 inh -24.3%, Nrf2 ARE act -0.2%, HepG2 tox -8.0% and A549 tox -26.2%.
